# Shiga toxin inh: A qHTS for Small Molecule Inhibitors of Shiga Toxin. Vero cells, Shiga toxin protein synthesis inhibition reporter. inhibition, % at 38.7 µM. AID 2315, 2010. hit rate 9.2% among 290,000; in the data active = inhibition mostly above about 28%, no sharp cut-off; inactive = mostly below about 43%; note: 0% is about no effect
# CHX counter: Cycloheximide Counterscreen for Small Molecule Inhibitors of Shiga Toxin | max response, % | AID 2314, 2010 | hit rate 12% among 300,000 | cell reporter, cycloheximide protein synthesis inhibition counterscreen; in the data active = max response mostly above about 13%, no sharp cut-off; inactive = mostly below about 14%; note: read at 38.3 µM for the half of the compounds with a filed dose; 0% is about no effect
# Sm TGR inh: qHTS Assay for the Inhibitors of Schistosoma Mansoni Peroxiredoxins; hit rate 3% among 360,000; Potency, µM (highest dose often 114 µM), for inactives: top-dose activity change, negative = inhibition, most hits filed as inhibitors; Schistosoma mansoni thioredoxin glutathione reductase (TGR), Q962Y6; purified TGR, DTNB reduction, TNB absorbance 405 nm; note: potency is the fitted concentration of half-maximal effect; % is set by controls: 0 for no effect and ±100 for the full control effect; nearly all actives have a fitted effect of over 60% in size
#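 TGR 20 nM + NADPH 100 uM (dispensed conc.), cpd preinc 15 min RT; start with NADPH (500 uM addition) then DTNB (15 mM addition). Kinetic TNB absorbance, 405 nm filter. Four-parameter Hill fit across titration.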
# FBPA Giardia inh: qHTS Assay for Inhibitors of Fructose-1,6-bisphosphate Aldolase from Giardia Lamblia; A8B2U2; purified Giardia FBPA; Potency, µM (titrated, usually from 59.6 µM), for inactives: at the top dose activity, negative = inhibition, most hits filed as inhibitors; hit rate 0.71% among 290,000; AID 2451, 2010; note: potency is the fitted concentration of half-maximal effect; % is set by controls: 0 for no effect and ±100 for the full control effect; nearly all actives have a fitted effect of over 55% in size
#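 40 nM FBPA preincubated 10 min at RT with compound (up to 57.5 uM final), then substrate plus GAPDH/TPI/NAD/arsenate coupling and diaphorase/resazurin added. Fluorescence read after 20 min at RT, 525/598 nm.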
# LmPK inh: qHTS Assay for Inhibitors of Leishmania Mexicana Pyruvate Kinase (LmPK) | Q27686 | purified LmPK, Kinase-Glo ATP luminescence, 1 h | Potency, µM (doses to about 57.5 µM), for inactives: at the highest dose activity change, negative = inhibition, usual class: inhibitors | hit rate 0.37% among 290,000 | AID 1721, 2009; note: potency is the fitted concentration of half-maximal effect; % is set by controls: 0 for no effect and ±100 for the full control effect
# Target sequence (Q27686 whole entry, looked up): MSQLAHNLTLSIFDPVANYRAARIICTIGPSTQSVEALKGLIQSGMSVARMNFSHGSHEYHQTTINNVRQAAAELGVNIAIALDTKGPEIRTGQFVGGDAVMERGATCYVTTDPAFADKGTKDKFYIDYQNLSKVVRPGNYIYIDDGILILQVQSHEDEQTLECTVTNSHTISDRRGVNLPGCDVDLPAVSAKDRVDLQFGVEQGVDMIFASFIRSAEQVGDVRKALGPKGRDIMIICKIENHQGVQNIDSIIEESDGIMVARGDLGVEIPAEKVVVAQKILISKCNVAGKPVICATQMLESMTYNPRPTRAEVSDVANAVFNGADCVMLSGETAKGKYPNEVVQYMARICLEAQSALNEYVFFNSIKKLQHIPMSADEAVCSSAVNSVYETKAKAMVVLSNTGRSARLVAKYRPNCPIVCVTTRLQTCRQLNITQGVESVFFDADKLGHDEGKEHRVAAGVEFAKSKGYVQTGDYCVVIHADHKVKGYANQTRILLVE
#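 Kinase-Glo luminescence read after 1 h RT reaction of 0.1 nM LmPK with 0.5 mM PEP and 0.1 mM ADP. Activity scaled between uninhibited and enzyme-free controls.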
# Tb PYK inh: qHTS of Trypanosoma Brucei Inhibitors; TbPYK enzyme, Kinase-Glo Plus ATP luminescence, 45 min; Potency, µM (highest dose often 76.8 µM), for the others: at the top dose activity, negative = inhibition, usual class: inhibitors; hit rate 0.12% among 410,000; note: potency is the fitted concentration of half-maximal effect; % is set by controls: 0 for no effect and ±100 for the full control effect; nearly all actives have a fitted effect of over 50% in size
#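 Glycolytic pyruvate kinase of T. brucei was incubated with substrate, test compound and 130 uM ADP for 45 minutes at room temperature. Luminescent Kinase-Glo Plus signal was measured after 10 minutes.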
# Active calls of the source: *; ? = inconclusive; . = not tested or not shown. The sample as a whole holds a higher share of hits than the screen did. Unless noted, calls come from the whole dose curve; as a rule, active = well fitted curve in the direction sought with a large enough effect; inconclusive = small, poorly fitted or top-dose-only effect, or another doubt; inactive = no such curve, though single readings can be large; an effect the other way counts as inactive or inconclusive.
SMILES,Shiga toxin inh,CHX counter,Sm TGR inh,FBPA Giardia inh,LmPK inh,Tb PYK inh
COc1ccc(C2CC(=O)N(C)c3ccccc3S2)cc1 (stereo not drawn),124*,38*,-6%,3%,0%,2%
N/C(Cc1cccs1)=N\OC(=O)COc1ccc(Br)cc1,23,30*,25%,0%,0%,-2%
CCOC(=O)c1sc(NC(=O)C(CC)OC(=O)c2ccco2)nc1C (stereo not drawn),13,16*,4%,-6%,1%,3%
CCOc1ccc(-c2cn3c(n2)sc2cc(C(=O)NCCCN4CCCCC4)ccc23)cc1,.,.,-5%,.,.,1%
Cc1ccc(C(=O)NC(=S)N2CCN(c3ccccc3F)CC2)cc1,35*,20,5%,13%,2%,-16%
CCCC(=O)Nc1nnc(-c2ccco2)s1,58*,40*,?,-7%,0%,1%
COc1ccc(/C=C2\SC(=S)N(CC3CCCO3)C2=O)cc1 (stereo not drawn),13,20*,4%,-5%,2%,-16%
CCOc1ccc(C(=O)Nc2ccc(N3CCN(C)CC3)cc2)cc1,15,12,0%,3%,-11%,3%
CNC(=O)c1c(Br)cnn1-c1ccc(C)cc1,42*,35*,21%,8%,-4%,-1%
Cc1ccc(NC(=O)CSc2nc3nccnc3c(=O)n2CCc2c[nH]c3ccccc23)c(C)c1,.,.,1%,.,.,3%
CCC(=O)Nc1cc(-c2cc3ccccc3oc2=O)ccc1OC,24,7,1%,-2%,-2%,-3%
Nc1nc(CSc2n[nH]c(-c3ccccc3)n2)nc(Nc2ccccc2)n1,-10,-1,0%,2%,-1%,1%
CC(=O)c1c(C)[nH]c(C(=O)Nc2cccc(C#N)c2)c1C,52,1,-1%,1%,-1%,3%
COCc1cc(=O)[nH]c(SCCS(=O)(=O)c2ccc(Cl)cc2Cl)n1,7,2,0.32µM*,?,6%,-4%
CCCC(=O)Nc1ccc(-c2csc(N/N=C\c3ccncc3)n2)cc1,30,31*,18µM*,0%,2%,?
CCC(C(=O)Nc1nnc(-c2ccco2)s1)c1ccccc1 (stereo not drawn),-28,-2,32µM*,4%,3%,4%
O=C(Nc1ncccc1Cl)c1cc2ccccc2o1,73*,30*,4%,.,-23%,1%
COc1ccc(NC(=O)O/N=C/c2ccc(Br)cc2)cc1,37,15,-17%,-8%,10%,-2%
Cn1cccc1C(=O)N1CCC2(CC1)CCN(c1ncccn1)CC2,.,.,.,3%,.,-5%
CC1CCCC(NC(=O)CSC2CCCCC2)C1C (stereo not drawn),41,9,6%,4%,0%,-2%
O=C1c2ccccc2C(=O)c2cc(S(=O)(=O)Nc3ccccc3)ccc21,-12,2,?,-25%,0%,-4%
COc1cc(C)ccc1OCCSc1nnc(-c2ccc(C)cc2)o1,.,.,-23%,.,.,-3%
CCCn1c(NC(=O)C2COc3ccccc3O2)nc2ccccc21 (stereo not drawn),-5,-2,0%,20%,6%,7%
O=C(Nc1ccc(Cl)c(Cl)c1)Nc1ccccc1O,91*,57*,-32%,-29%,-20%,-1%
CCCCNS(=O)(=O)c1ccc2nc(NC(=O)c3cccnc3)sc2c1,.,.,-5%,.,.,-1%
COc1ccc(NC(=S)N/N=C/c2cccn2Cc2ccc(F)cc2)cc1,46*,11,?,18%,1%,4%
O=C(Nc1ccc(Cl)cc1)Nc1ccc2c(c1)OCO2,80*,76*,-4%,.,-10%,6%
CCOC(=O)c1ccc(N2C(=O)CC(Sc3nnc(C)s3)C2=O)cc1 (stereo not drawn),-4,-3,4.5µM*,-21%,4%,?
O=C(Nc1ccccc1F)c1ccc2c(Cl)c3c(nc2c1)CCC3,.,.,2%,.,.,?
CC(C)N(Cc1ccccc1)S(=O)(=O)c1ccc(-c2cc(C(F)(F)F)on2)s1,.,.,2%,.,.,-4%
